Bioassay records (PubChem)
CHT allo act: allosterically activates the human high affinity choline transporter | Q9GZV3 | CHT-expressing cells, membrane potential dye, choline EC20; stronger effect = higher value; LV-AA mutant CHT in HEK293 cells | B-score at 10 µM | actives 0.49% (n = 310,000) | AID 488977;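 active = initial fluorescence not abnormally high and integrated response B-score, plate-corrected, over 3 SD above library mean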
Target sequence (Q9GZV3 whole entry, looked up): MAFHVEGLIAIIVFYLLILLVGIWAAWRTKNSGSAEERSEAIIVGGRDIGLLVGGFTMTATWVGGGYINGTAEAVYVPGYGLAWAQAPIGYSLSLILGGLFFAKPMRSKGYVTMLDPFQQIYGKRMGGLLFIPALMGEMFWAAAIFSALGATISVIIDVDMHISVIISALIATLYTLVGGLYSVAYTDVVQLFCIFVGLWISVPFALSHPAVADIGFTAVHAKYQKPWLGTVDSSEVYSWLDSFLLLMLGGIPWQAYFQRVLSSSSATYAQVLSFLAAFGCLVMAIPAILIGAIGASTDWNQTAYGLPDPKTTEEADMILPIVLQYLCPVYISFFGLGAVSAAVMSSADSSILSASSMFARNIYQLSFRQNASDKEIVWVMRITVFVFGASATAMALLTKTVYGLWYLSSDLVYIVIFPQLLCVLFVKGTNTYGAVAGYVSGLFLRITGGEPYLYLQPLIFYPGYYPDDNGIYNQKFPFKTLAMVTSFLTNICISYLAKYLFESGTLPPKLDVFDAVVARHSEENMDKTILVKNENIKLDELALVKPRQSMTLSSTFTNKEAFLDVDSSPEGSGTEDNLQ
EP2 mod: modulates human prostaglandin E2 receptor EP2 signaling; P43116; EP2-expressing cells, cAMP HTRF FRET, PGE2 co-stimulation; AID 940; actives 0.83% (n = 260,000); induction, % at 25 µM;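 active = compounds whose cAMP rise, as percent of the full-agonist control response, exceeds 60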;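 also: rat C6 glioma line stably carrying human EP2 under a CMV promoter; the protocol text gives 20 µM as final concentration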
PGE2 EP2 inh: inhibitors of human EP2 prostaglandin E2 receptor. P43116. C6 glioma cells expressing human EP2, cAMP TR-FRET; cells stimulated with saturating PGE2. inhibition, % at 25 µM. actives 0.52% (n = 260,000). AID 1422;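 active = percent inhibition above 40 after rounding to a whole number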;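 also: rat C6 glioma host cells with rolipram phosphodiesterase inhibitor present; the protocol text gives 20 µM as final concentration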
CHT inh: human CHT choline transport inhibition. actives 0.86% (n = 310,000). B-score at 10 µM. CHT-expressing cells, membrane potential dye, choline response; stronger effect = lower value;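 active = B-score over 3 SD under the library average, and starting fluorescence ratio not unusually high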;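 also: choline stimulus applied at its EC90 after an EC20 pre-addition; B-score computed on integrated fluorescence ratio after choline addition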
CHT inh conf: human CHT inhibition, confirmatory screen; shares compounds with CHT inh; CHT-expressing cells, choline membrane potential dye; LV-to-AA substituted CHT, HEK293 cells; CHT activity remaining % of control (stronger effect = lower value), % at 10 µM; actives 70% (n = 2,400); AID 493221;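 active = choline transporter activity left, mean of duplicates at 10 µM, below buffer-only control mean minus 3 SD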;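 also: depolarization triggered by choline at its EC90 following an EC20 pre-addition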
HEK293 CHT ctr: counter-screen for CHT inhibitors: effect in parental HEK293 cells; shares compounds with CHT inh; membrane potential dye, choline response; active = decrease or increase beyond buffer ±3SD; membrane potential ratio readout (active if shifted either direction beyond buffer ±3SD; no single direction) at 10 µM; actives 4% (n = 2,400);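 also: parental cells lack the transporter so any hit is non-specific; ratio is peak minus trough fluorescence over baseline after EC90 choline challenge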
Each line names hits and unclear results; the compound was inactive in the other large screens (follow-up assays come after a bar, where shown). This is a sample that favours compounds with a hit; in the whole collection about 2% have one here.

CCOC(=O)c1c(NC(=O)CSc2ncn[nH]2)sc(C)c1C	CHT inh -6.72 | CHT inh conf inactive | HEK293 CHT ctr inactive
FC(F)(F)c1cccc(-c2nc3nc(Cl)c(Cl)nc3[nH]2)c1	CHT inh -7.83 | CHT inh conf 49.5% | HEK293 CHT ctr inactive
Cc1cc2c(o1)c1cnn(CC(=O)N(C)CCc3ccccn3)c(=O)c1n2C(C)C	none (no result: CHT allo act, PGE2 EP2 inh, CHT inh)
CC(=O)c1csc(NC(=O)COc2cccc3nsnc23)n1	none (no result: CHT allo act, CHT inh)
CCn1c(SCc2nc(-c3ccc(Cl)cc3)no2)nnc1-c1ccco1	CHT inh -12.8 | CHT inh conf 3.1% | HEK293 CHT ctr inactive
Cc1ccc(Nc2nnc(-c3ccc(N4CCOCC4)c([N+](=O)[O-])c3)c3ccccc23)cc1	CHT inh -5.39 | CHT inh conf 59.0% | HEK293 CHT ctr inactive
O=C(COc1ccccc1Br)c1ccc(O)cc1O	CHT inh -5.7 | CHT inh conf 54% | HEK293 CHT ctr inactive
C#CC[N+]1(CC#Cc2cccc(C)c2)CCCCC1	CHT inh -6.7 | CHT inh conf 39% | HEK293 CHT ctr inactive
COCCOc1cc(NC(=O)c2sccc2Oc2ccc([N+](=O)[O-])cc2F)c(Cl)cc1Cl	none
Fc1ccccc1CCNc1c2c(nc3ncnn13)CCCC2	CHT inh -6.9 | CHT inh conf 63% | HEK293 CHT ctr inactive
CCN(CC(=O)NC(c1ccccc1)c1ccccc1)Cc1nc2ccccc2c(=O)[nH]1	none
C#CC[N+]1(CC#Cc2ccccc2)CCCCC1	CHT inh -9.6 | CHT inh conf inactive | HEK293 CHT ctr inactive
Nn1cnnc1SCC(=O)O	none (no result: CHT allo act, CHT inh)
O=C(CC(=O)c1c(F)cccc1Cl)c1ccccc1O	CHT inh -5.57 (no result: EP2 mod, PGE2 EP2 inh) | CHT inh conf 45.9% | HEK293 CHT ctr inactive
CCOC(=O)C(=O)Nc1cccc(C)n1	none (no result: CHT allo act, CHT inh)
CCOC(=O)c1cc(CC)sc1NC(=O)COc1ccc2c(C)cc(=O)oc2c1	CHT inh -7.3 | CHT inh conf inactive | HEK293 CHT ctr inactive
CCOc1ccc(OCc2ccc(C(=O)N3CCCC3)o2)cc1	CHT inh -8.1 | CHT inh conf 42% | HEK293 CHT ctr inactive
O=C(CN1CCC(O)(c2cccnc2)CC1)Nc1cccc(F)c1	none (no result: CHT allo act, CHT inh)
CC(C)c1nnc(NC(=O)c2nc(S(=O)(=O)Cc3ccccc3)ncc2Cl)s1	CHT inh -7.7 (no result: EP2 mod, PGE2 EP2 inh) | CHT inh conf 3.0% | HEK293 CHT ctr inactive
CCCNC(=O)CN1N=C(c2ccccc2)Cn2c(cc3sccc32)C1=O	none (no result: CHT allo act, PGE2 EP2 inh, CHT inh)
CC(=O)Nc1ccc(Nc2cc(C)c3ccccc3n2)cc1	CHT inh -6.4 (no result: EP2 mod, PGE2 EP2 inh) | CHT inh conf 46% | HEK293 CHT ctr inactive
Cc1ccc(S(=O)(=O)NNC(=O)Nc2ccc(Cl)cc2)cc1	none
CC(C)c1ccc(C(C)NC(=O)C2CCCC2)cc1 (stereo unspecified)	CHT inh -5.3 (no result: EP2 mod, PGE2 EP2 inh) | CHT inh conf 66% | HEK293 CHT ctr inactive
CCN(CC)C(=O)C(C)OC(=O)COc1ccc(Cl)cc1C (stereo unspecified)	none | CHT inh conf inactive | HEK293 CHT ctr inactive
Nc1ccc(NC(=O)c2nc[nH]c2C(=O)O)cc1	none (no result: CHT allo act, CHT inh)
CC(C)Cc1nc2oc3c(Cl)ncnc3c2c2c1CCCC2	none
COc1cc(/C=C2/S/C(=N/S(=O)(=O)c3ccccc3)NC2=O)c([N+](=O)[O-])cc1OC	none
COC(=O)C1(C)CN(S(=O)(=O)c2ccc(C)cc2)c2cc(OC)ccc2C1=O (stereo unspecified)	none
CCN(CCNC(=O)CN1CCN(Cc2ccc(Cl)cc2)C1=O)c1ccccc1	CHT inh -6.2 | CHT inh conf 66% | HEK293 CHT ctr inactive
O=C(Nc1ncc(Cc2cccc(C(F)(F)F)c2)s1)C1COc2ccccc2O1 (stereo unspecified)	none (no result: CHT allo act, CHT inh)
CCCn1c2ccccc2c2cnn(CC(=O)OC)c(=O)c21	CHT inh -5.8 (no result: EP2 mod, PGE2 EP2 inh) | CHT inh conf 24% | HEK293 CHT ctr inactive
